Data from PubChem BioAssay AID651550 (National Center for Advancing Translational Sciences (NCATS), 2012).
Screen size: about 360,000 compounds; about 1,100 (0.31%) were called active. The entries come from a sample that favours actives as a whole. Values without a mark were called inactive. Rule as the data show it: active = activity change below about -80%; inconclusive = mostly about -51% to -80%; inactive = weaker than that.

Molecular target: RAC-alpha serine/threonine-protein kinase (Homo sapiens) (UniProt P31749)
Experiment: HTS Assay for Inhibitors of Akt Phophorylation: Primary Screen
Settings: Neuro2A IGF-stimulated pAkt S473 HTRF, 20 min; at 50 µM, active compounds read low
Description: The serine/threonine protein kinase Akt (protein kinase B) regulates various cellular processes, including cell survival, growth, proliferation, migration and differentiation. It has been well established that Akt is activated through two essential steps involving membrane translocation and phosphorylation. Cytosolic Akt is recruited to the plasma membrane via the interaction between the PH domain and membrane PIP3 produced by phosphoinositide-3 kinase (PI3K) upon growth factor receptor stimulation. The membrane-Akt interaction results in conformational changes of Akt, enabling its activation through phosphorylation at T308 in the kinase domain and at S473 in the C-terminal hydrophobic motif by PDK1 and mTOR-rictor complex (mTORC2), respectively. […] These findings indicate that S473 phosphorylation, as an important modulator of Akt activation, may be a valuable drug target for cell growth, survival, proliferation and differentiation. These inhibitors also may have significant therapeutic potential with fewer side effects, especially for the conditions involving hyperactive Akt signaling, such as cancer and Alzheimer's disease.
To this end, a miniaturized assay was developed to be screened against the Molecular Libraries Small Molecule Repository (MLSMR).
NIH Chemical Genomics Center [NCGC]
NIH Molecular Libraries Probe Centers Network [MLPCN]
Assay Submitter (PI): Hee-Yong Kim, National Institute on Alcohol Abuse and Alcoholism
3 uL of Neuro2A cell suspension in DMEM containing 0.5% FBS and […] antibiotics mix was plated in a white solid bottom tissue culture-treated 1536-well plate (Greiner Bio-One, Monroe, NC) at 4,500 cells per well and incubated overnight at 37 deg C. 23 nL/well of compound solutions in DMSO was added with Pintool transfer (Kalypsis, San Diego, CA) at single […] final concentration. Then, the cells were stimulated with 1.5 uL of IGF (6 nM final concentration) and incubated at 37 deg C for 20 min. The reaction was terminated by the addition of 1.5 uL blocking reagent mixed with lysis buffer (1:25 correspondingly) provided with HTRF(R) Phospho Akt (Ser473) kit (Cisbio US, Bedford, MA), with following incubation for 50 min at ambient temperature. The detection HTRF conjugates from the kit were prepared according to the protocol, pre-mixed 1:1 prior to dispensing, and 2 uL/well was added with BioRAPTR FRD dispenser (Beckman Coulter). The assay plates were incubated for 24 hours at ambient temperature, and the HTRF fluorescence was measured using Envision plate reader (PerkinElmer) with excitation at 330nm, emission at 615nm (Eu(3)-Cryptate donor signal) and 665nm (d2 acceptor signal). The ratio of […] was calculated for each well.
% is scaled to controls: 0 for no effect and ±100 for the full control effect.

SMILES	activity change
O=C1c2oc3ccccc3c(=O)c2C(c2cccc(O)c2)N1c1ccccn1 (stereo unspecified)	inactive
CCOc1ccc(N(CC(=O)OC)S(=O)(=O)c2c(C)noc2C)cc1	inactive
CC(C)(C)n1nc2c(c1NC(=O)c1ccc(S(=O)(=O)N3CCCC3)cc1)CS(=O)C2 (stereo unspecified)	inactive
Cc1ccc(Cl)c(OCC(=O)N2CCc3ccccc3C2)c1	inactive
C=CCNC(=O)CCCOc1cccc(C)c1	3.56%
Cc1cccc(C)c1NC(=O)C(c1cccc2ccccc12)n1c(=O)c(-c2ccco2)nc2ccccc21 (stereo unspecified)	inactive
Cc1[nH]c(=O)c(C(=O)/C=C/c2ccccc2)c2c1CCCC2	-93.4% (active)
Cc1ccc(-c2nc(C#N)c(NCCCn3ccnc3)o2)cc1	inactive
COC(=O)C[C@H]1C=C[C@H](NC(=O)c2ccc(F)cc2)[C@@H](CO)O1	inactive
Cc1noc(C)c1S(=O)(=O)N(CC(=O)NCc1ccc(Cl)cc1)c1ccc2c(c1)OCO2	inactive
Cc1cccc(NC(=O)C2CCCN(C(=O)Nc3ccc(F)cc3)C2)c1C (stereo unspecified)	inactive
CN(c1ccc(C(=O)N2CCc3ccccc3C2)cc1)S(C)(=O)=O	-108% (active)
CC1(C(=O)NCc2ccccc2)CSCC(=O)N1CCCN1CCOCC1 (stereo unspecified)	inactive
CC(C)(C)NC(=O)C(CCc1ccccc1)n1c(=O)c(-c2ccccc2)nc2ccccc21 (stereo unspecified)	inactive
Cc1cc(F)ccc1NC(=O)C(C)n1c2ccccc2c2nc(=O)cc(C)n21 (stereo unspecified)	inactive
NC(=NC(=O)c1ccccc1)C1=C(O)CCC1=O	-110% (active)
COC(=O)[C@@]12C[C@@H](CC(=O)NCc3cccc(C(F)(F)F)c3)C(=O)N(Cc3ccco3)C1=CCC(C)(C)C2	inactive
N#Cc1c(N)nc2c3c(sc(=N)c2c1N)NC(=O)CC3c1ccccc1Cl (stereo unspecified)	-87.7% (active)
COc1ccccc1N1CCN(C(=O)CSc2ncnc3c2cnn3-c2ccc(C)c(C)c2)CC1	inactive
O=C(C(=O)N1CCN(c2ccccc2)CC1)c1ccc2c(c1)OCO2	inactive
CCC(C)N(C(=O)CSc1ncnc2c1cnn2-c1ccccc1)C1CCS(=O)(=O)C1 (stereo unspecified)	inactive
COc1cc(OC)cc(/C(N)=N/O)c1	inactive

SMILES	activity change
CCn1cc(C(=O)N2CC(C)CC(C)C2)c(=O)c2cc(S(=O)(=O)N3CCCC3)ccc21 (stereo unspecified)	inactive
COC(=O)c1c(NC(=O)CCN2CCOCC2)sc2c1CCCC2	inactive
COc1cccc(-c2ccc3c(c2)N(Cc2ccccc2OC)C(=O)C(C)S3)c1 (stereo unspecified)	inactive
Cc1cccc(OCc2nnc(SCn3nnc4ccccc4c3=O)o2)c1	-101% (active)
CC(C)(Oc1ccc(Cl)cc1)C(=O)OCC(=O)NCCc1ccc(S(N)(=O)=O)cc1	inactive
COc1ccccc1NC(=O)C1CCCN1S(=O)(=O)c1ccc(Cl)cc1 (stereo unspecified)	inactive
CCOC(=O)[C@]12CCCC=C1N(CCC1=CCCCC1)C(=O)[C@H](CC(=O)NCCCOC)C2	inactive
CC1CCN(c2oc(-c3ccccc3F)nc2C#N)CC1	inactive
c1ccc(Nc2nc(-c3ccncc3)cs2)nc1	-89.8% (active)
O=C(Nc1ncc2c(n1)-c1ccccc1OC2)c1ccc(Cl)cc1	-120% (active)
CCCc1cc(=O)[nH]c(SCC(=O)Nc2sc3c(c2C#N)CCCC3)n1	inactive
CCOC(=O)NN1C(=O)c2ccccc2NC1c1ccccc1O (stereo unspecified)	inactive
Cc1ccc(F)cc1NC(=O)Cc1nn(C)c(=O)c2ccccc12	-106% (active)
COc1nc(OC)nc(N(C)CCO)n1	-113% (active)
O=C(COC(=O)c1cc2c(s1)CCCC2)NCc1ccccc1Cl	inactive
COC(=O)c1c(C)[nH]c(C(=O)/C=C/c2ccc(Cl)cc2)c1C	inactive
COc1ccc(CCNC(=O)COc2ccc3c(c2)OCO3)cc1	inactive
COC(=O)[C@]12CCCCC=C1N(Cc1ccc3c(c1)OCO3)C(=O)[C@H](CC(=O)NCc1cccs1)C2	inactive
O=C(c1ccc2c(c1)N(Cc1ccc(F)cc1)C(=O)c1ccccc1S2(=O)=O)N1CCN(c2ccccn2)CC1	inactive
COc1cccc(-n2cc3c(c2-c2ccccc2)c(=O)n(C)c(=O)n3C)c1	-16.8%
O=C(C[C@H]1CC[C@H]2[C@@H](COC[C@H](O)CN2C(=O)c2ccccn2)O1)N1CCN(c2ccccc2)CC1	inactive
CC1(C(=O)Nc2ccc3c(c2)OCCO3)CN(S(C)(=O)=O)CC(=O)N1Cc1cccc(F)c1 (stereo unspecified)	inactive

SMILES	activity change
Cc1ccc2c(c1)N(C(=O)CCC(=O)NCc1cccnc1)CCO2	inactive
CC(=O)OCc1cc2cc(C)ccc2[nH]c1=O	-102% (active)
CCCCC[C@H](C)N1C[C@@H](COCc2ccccc2)Oc2cc(N3CC[C@@H](N(C)C)C3)ccc2S1(=O)=O	inactive
CC1(C(=O)NS(=O)(=O)c2cccc(F)c2)CCN1C(=O)Cc1cc(F)ccc1F (stereo unspecified)	inactive
CCC(c1nc2ccccc2[nH]1)n1c(=O)c(-c2cccs2)nc2ccccc21 (stereo unspecified)	inactive
Cc1cccc(C(=O)Nc2ccc(Oc3cnccn3)cc2)c1	inactive
O=C(Nc1ncc2c(n1)CC(c1ccco1)CC2=O)c1ccc(Cl)cc1 (stereo unspecified)	inactive
N#Cc1nc(Cc2ccccc2)oc1NCCc1ccccc1	-105% (active)
CC(=O)c1c(C)[nH]c(C(=O)N2CCN(S(=O)(=O)c3ccc(F)c(F)c3)CC2)c1C	inactive
O=C1Nc2ccccc2-n2nnnc2C1N1CCN(c2cccc(C(F)(F)F)n2)CC1 (stereo unspecified)	inactive
COc1ccc(N2c3ccccc3CN(Cc3ccccc3)[C@@H](C)[C@H]2Cc2ccc(-c3ccccc3)cc2)cc1	inactive
CCN1C(=O)/C(=C\N2CCOCC2)SC1=S	inactive
O=C1C(=O)N(CCN2CCOCC2)C(c2ccccn2)/C1=C(/O)c1ccc(Cl)cc1 (stereo unspecified)	-111% (active)
CC(C)(C)n1nnnc1C(c1ccc2ncccc2c1)N1CCSCC1 (stereo unspecified)	inactive
O=C(NCc1ccccc1)[C@H]1C[C@@H]1[C@H](NP(=O)(c1ccccc1)c1ccccc1)c1ccccc1	inactive
Cc1ccc(S(=O)(=O)N(CC(=O)N2CCc3ccccc3C2)c2cccc(Cl)c2)cc1	inactive
COC(=O)C1(C(=O)OC)C[C@H](c2ccccc2)N(Cc2ccccc2OC)[C@@H]1c1ccccc1	inactive
Cn1cccc1C(=O)N1CCc2ccccc2C1	inactive
O=C(O)CSc1nnc(-c2ccc3c(c2)OCO3)n1-c1ccccc1	inactive
O=C(NCc1ccccc1Cl)c1csc2c1CCCCC2	-106% (active)
CCOC(=O)CN(C(=O)CN1CCOCC1)c1ccc(Br)cc1	1.02%
Cc1cccc2cc(CN(Cc3nnnn3Cc3ccccc3)C3CCCC3)c(=O)[nH]c12	inactive
